Source: PubChem BioAssay (NCI)
Compounds without any hit were thinned out: in the full panel of roughly 79,000, 15% have a hit. Cut-off read from the data, not from the text of the source: active = growth inhibition above about 70%; inactive = the rest.

Experiments:
[1] = NCI Yeast Anticancer Drug Screen. Data for the rad50 strain (AID 155);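 note: 0% = growth of vehicle-only cultures of the same strain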; details: S. cerevisiae rad50 strain growth inhibition; at 50.0 µM; active compounds read high
Outline: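 Vehicle-treated cultures provide the reference for the growth inhibition reported for compound-exposed, repair-deficient yeast.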

[2] = NCI Yeast Anticancer Drug Screen. Data for the mec2-1 strain (AID 157); details: S. cerevisiae mec2-1 strain, at 50.0 µM, active compounds read high
Outline: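 Each compound was tested on mec2-1 yeast, a strain altered in DNA damage repair or cell cycle control. Growth inhibition is reported relative to vehicle.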

[3] = NCI Yeast Anticancer Drug Screen. Data for the sgs1 mgt1 strain (AID 161);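 note: 0% = growth of cultures given vehicle only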; details: S. cerevisiae sgs1 mgt1 strain, at 50.0 µM, active compounds read high
Outline: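 Genetically altered yeast, compound exposure, growth inhibition relative to vehicle.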

[4] = NCI Yeast Anticancer Drug Screen. Data for the cln2 rad14 strain (AID 165);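 note: 0% = growth equal to vehicle treated cultures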; details: S. cerevisiae cln2 rad14 strain, at 50.0 µM, active compounds read high
Outline: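 Test compounds were added to cln2 rad14 yeast cultures; inhibition of growth was then determined by comparison with vehicle treatment.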

[5] = NCI Yeast Anticancer Drug Screen. Data for the bub3 strain (AID 167); details: S. cerevisiae bub3 mutant strain, at 50.0 µM, active compounds read high
Outline: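 Mutant yeast screening strain plus compound; vehicle-treated cultures serve as the 0% inhibition reference.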

[6] = NCI Yeast Anticancer Drug Screen. Data for the mlh1 rad18 strain (AID 175); details: S. cerevisiae mlh1 rad18 strain growth inhibition; at 50.0 µM; active compounds read high
Outline: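 Inhibition values reflect reduced growth of mutant yeast versus vehicle-treated controls following compound exposure; the mutations affect DNA damage repair.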

Measured: growth inhibition

O=C1CC(c2ccccc2)C(c2ccccc2)C1C(=O)OCCc1ccccc1 (stereo unspecified)
inactive: [1] 36% | [2] 2.85% | [3] 2.45% | [4] 1.5% | [5] -16.9% | [6] 1.3%

O=[N+]([O-])c1ccc(N=Nc2ccc(N(CCO)CCO)cc2)cc1
inactive: [1] -5.7% | [2] -8.35% | [3] 24% | [4] 1.25% | [5] 20.2% | [6] 6.1%

O=C1c2ccccc2CC1(c1ccccc1)c1ccccc1
inactive: [1] 15.1% | [2] -5% | [3] -6.6% | [4] 10.5% | [5] -9.85% | [6] -7.5%

Cc1nccc2scc(S(=O)(=O)O)c12
inactive: [1] 22.6% | [2] 10.5% | [3] 12.1% | [4] -12.8% | [5] -13.7% | [6] 22.7%

C=CC(O)CCCCCC (stereo unspecified)
inactive: [1] -4.9% | [2] -27.8% | [3] -22.4% | [4] -5.1% | [5] -10.2% | [6] -20.7%

Cc1ccc(-c2nc3ccccc3cc2N)cc1
inactive: [1] 5.85% | [2] 7.65% | [3] -0.45% | [4] -14% | [5] 3.15% | [6] -4.4%

CCOC(=O)C(CC(CC(C(=O)OCC)C(=O)OCC)=C(C)C)C(=O)OCC
inactive: [1] 36.1% | [2] 0.65% | [3] 15% | [4] -14.5% | [5] 24.2% | [6] 15.4%

N#CC(OC(=O)c1ccccc1)C(OC(=O)c1ccccc1)C(COC(=O)c1ccccc1)OC(=O)c1ccccc1 (stereo unspecified)
inactive: [1] -38.9% | [2] 6.3% | [3] 9.95% | [4] 20.5% | [5] -10.5% | [6] 26.6%

O=C(O)c1ccc([N+](=O)[O-])cc1OCc1ccccc1
inactive: [1] 13.4% | [2] -5.1% | [3] 12.9% | [4] -39% | [5] -3.4% | [6] 3.95%

O=C1C2=C(c3ccccc31)C(c1ccc(Cl)cc1)N1C(=O)CCSC1=N2 (stereo unspecified)
inactive: [1] 24.7% | [2] 10.6% | [3] 1.9% | [4] 8.25% | [5] 27.1% | [6] 25.3%

CC/C=C\C/C=C\C/C=C\CCCCCCCC(=O)OC(COC(=O)CCCCCCCCCCCCCCCCC)COC1OC(CO)C(O)C(O)C1O (stereo unspecified)
inactive: [1] 38.4% | [2] 8.55% | [3] 31.8% | [4] -3.4% | [5] 32.2% | [6] 33.4%

Cc1ccc(NC(=O)NC23CC4CC(CC(F)(C4)C2)C3)cc1
inactive: [1] 20.1% | [2] 4.45% | [3] -34% | [4] 0.25% | [5] -3.65% | [6] -12.3%

O=c1[nH]nc(SCc2ccccc2)c(=O)n1C(c1ccccc1)c1ccccc1
inactive: [1] 26.4% | [2] 12.4% | [3] 18.6% | [4] 28.2% | [5] 8.05% | [6] 5.3%

CC(=O)N(C(C)=O)N1C(=O)C2C3C=CC(C4CC34)C2C1=O (stereo unspecified)
inactive: [1] 30.2% | [2] 17% | [3] 15.8% | [4] 19.6% | [5] 2.95% | [6] 23.4%

O=C1CCC(c2nc3ccccc3o2)C(=O)N1 (stereo unspecified)
inactive: [1] -5.1% | [2] -20.5% | [3] -10.6% | [4] 0.65% | [5] -11.2% | [6] -13.7%

CN(C)c1ccc(/[N+]([O-])=C/C=C/C=[N+](/[O-])c2ccc(N(C)C)cc2)cc1
inactive: [1] -1.35% | [2] 3.8% | [3] 1.55% | [4] -28.6% | [5] 13.2% | [6] -14.6%

N#Cc1ccc(NN=NCCCCCl)cc1
inactive: [1] 8.85% | [2] -8.3% | [3] 14.8% | [4] 3.05% | [5] -6.7% | [6] 2.6%

CC(C)=CCCC(=O)C(c1nc2n(c1O)C(=N)N=N2)c1nc2n(c1O)C(=N)N=N2 (stereo unspecified)
inactive: [1] 12.1% | [2] 7.65% | [3] 2.1% | [4] 7.9% | [5] 5.55% | [6] 20.6%

Nc1nc(CCl)nc(N2CCOCC2)n1
inactive: [1] 6.3% | [2] 1.65% | [3] 7.7% | [4] 20.4% | [5] 19.4% | [6] -20.2%

O=c1oc2ccccc2c(O)c1C=NC(=S)c1ccncc1
inactive: [1] -30.6% | [2] -38.4% | [3] -27.9% | [4] 24.9% | [5] -11.3% | [6] -25.5%

CS/C(N)=N\C(=O)N(C)C
inactive: [1] 2.75% | [2] -14.5% | [3] -4.45% | [4] -20.6% | [5] -8.55% | [6] 3.65%

COC(=O)C(N)Cc1ccc(OC)cc1 (stereo unspecified)
inactive: [1] -4.95% | [2] -9.25% | [3] 8.1% | [4] -1.95% | [5] 7.6% | [6] 3.75%

CCOC(=O)CCC(NC(=O)c1ccc(N(C)C=O)cc1)C(=O)OCC (stereo unspecified)
inactive: [1] 10.9% | [2] -6.8% | [3] -0.55% | [4] -6.8% | [5] 6.45% | [6] 12.3%

CN(C)CCCN=C(N)N
inactive: [1] 1.25% | [2] -20.9% | [3] -23.9% | [4] 20.4% | [5] -57.5% | [6] -4.1%

COC12OCCN(C)C1=CC(=O)C1N=NCC12 (stereo unspecified)
inactive: [1] 5.75% | [2] 1.35% | [3] 11.2% | [4] 8.3% | [5] -0.3% | [6] 7.55%

Cc1c(Cl)cccc1NC(=O)OCCCc1ccccc1
inactive: [1] 1.5% | [2] 10.2% | [3] 15.6% | [4] -9.45% | [5] 9.35% | [6] 10.2%

Cc1nc2c(N3CCCCC3)ncnc2o1
inactive: [1] 7.3% | [2] -0.85% | [3] -6.15% | [4] -28.7% | [5] -13.8% | [6] 4.05%

COc1ccc(C2=NC(C)(C)CO2)cc1C
inactive: [1] -23.1% | [2] -4.15% | [3] 3.6% | [4] -17.9% | [5] 21.1% | [6] 20.5%

C[n+]1cc(I)cc2ccccc21
inactive: [1] 3.85% | [2] -3.45% | [3] -9.55% | [4] -0.2% | [5] 4.05% | [6] 5.05%

N#CC1CCCC[N-]1.[NH-]CC[N-]CC[NH-].[Pt+4] (stereo unspecified)
inactive: [1] 57.9% | [2] 17.2% | [3] 53.6% | [4] -10.1% | [5] 4.05% | [6] 43%

C=CCOC(=O)C(C)(C)OC(C)=O
inactive: [1] 13.9% | [2] 5.9% | [3] 10.8% | [4] 3.15% | [5] 2% | [6] -1.85%

O=S(CCO)c1ccc(Cl)cc1 (stereo unspecified)
inactive: [1] -26.1% | [2] -20.1% | [3] -21.2% | [4] -55.5% | [5] 2.75% | [6] -23.9%

CCOC(=O)NC(Nc1ccc(S(=O)(=O)Nc2ncccn2)cc1)(C(=O)OCC)C(F)(F)F (stereo unspecified)
inactive: [1] -0.55% | [2] -19.4% | [3] 10.9% | [4] 32.1% | [5] 16.9% | [6] 2.2%

c1ccc(-c2ccc(-c3ccccc3)c3nonc23)cc1
inactive: [1] -32.2% | [2] -2.25% | [3] -13.5% | [4] 23.4% | [5] 27.4% | [6] -4.45%

O=C(O)C(CCl)c1ccccc1 (stereo unspecified)
inactive: [1] 7.05% | [2] -3.1% | [3] 0.4% | [4] -17.1% | [5] 9.85% | [6] 2.25%

CC1(C)[C@H]2Cc3c(ccc4c3C(=O)OC4=O)[C@@H]1C2
inactive: [1] 6.75% | [2] -3.9% | [3] 0.35% | [4] -30.6% | [5] -17.4% | [6] 2.45%

N#C/C(=N\N=C(/C#N)c1ccc(Cl)cc1)c1ccc(Cl)cc1
inactive: [1] -5.8% | [2] -1.85% | [3] -5.5% | [4] -6.4% | [5] -4.25% | [6] -5.15%

COC(=O)c1nc(N)nc(C(=O)OC)c1C(=O)c1cccc([N+](=O)[O-])c1
inactive: [1] -11.1% | [2] -19.4% | [3] -33.2% | [4] 30.6% | [5] -21.7% | [6] -16.8%

O=C1c2ccccc2-c2ccc3c4ccc5c6c(ccc(c7ccc1c2c73)c64)-c1ccccc1C5=O
inactive: [1] 25% | [2] -5.4% | [3] 11.1% | [4] -30.4% | [5] 5.75% | [6] 18.4%

O=C(CSc1nnc(-c2ccc(N=Cc3ccc(Cl)cc3)cc2)o1)Nc1ccc([N+](=O)[O-])cc1
inactive: [1] 14.7% | [2] -7.65% | [3] 14.7% | [4] -53.8% | [5] -11.3% | [6] 14.9%

O=C(Cc1ccccc1)NN1C(=O)/C(=C\c2cccc([N+](=O)[O-])c2)SC1=Nc1ccccc1
inactive: [1] -2.7% | [2] -15.2% | [3] 9.95% | [4] 17.1% | [5] -14.8% | [6] 0.85%
